Inconclusive results are not listed. Activity calls are given as the source filed them. The calls were made as follows: active = hit-call score of the fitted dose curve at least 0.9, where 1 is the maximum; inconclusive = response in the unintended direction; inactive = score below 0.9.
target: human Phosphatase and Tensin Homolog (PTEN), PTEN (gene 5728) (UniProt P60484); test: NVS_ENZ_hPTEN: NovaScreen (NVS) Enzymatic Assay for human Phosphatase and Tensin Homolog (PTEN) (AID 2283203)
Procedure: NVS_ENZ_hPTEN is a biochemical, single-readout assay that uses extracted gene-proteins in a cell-free assay. Measurements were taken 1 hour after chemical dosing in a 384-well plate.NVS_ENZ_hPTEN is one of one assay component(s) measured or calculated from the NVS_ENZ_hPTEN assay. It is designed to make measurements of enzyme activity, a form of enzyme reporter, as detected with fluorescence intensity signals by Fluorescence and electrophoretic mobility shift technology.Data from the assay component NVS_ENZ_hPTEN was analyzed into 1 assay endpoint. This assay endpoint, NVS_ENZ_hPTEN, was analyzed in the positive analysis fitting direction relative to DMSO as the negative control and baseline of activity. Using a type of enzyme reporter, loss-of-signal activity can be used to understand changes in the enzymatic activity as they relate to the gene PTEN. Furthermore, this assay endpoint can be referred to as a primary readout, because this assay has produced multiple assay endpoints where this one serves a enzymatic activity function. To generalize the intended target to other relatable targets, this assay endpoint is annotated to the phosphatase intended target family, where the subfamily is dual-specific phosphatase.
Binding assays used specific radioligands (tritiated, iodinated) with non-radioactive competitive displacement ligands in agonist or antagonist protocols (as indicated) and various reference compounds and inhibitors to titrate specific binding to receptors and transporters. Most enzyme assays (CYPs, kinases, phosphatases, proteases, HDACs) used recombinant protein and specific substrates (fluorescence mostly, some colorimetric and radioactive) and inhibitors, followed by a biochemical separation of substrate and product. All assays for the biochemical HTS were initially run in duplicate at a single concentration (10 uM for CYP450 assays and 25 uM for all others). […] Each assay was run with positive and negative controls, and concurrent controls on every plate. The follow-up (secondary) screen tested active chemical-pairs in concentration series, as well as a few additional assays not tested in the primary screen, some selected negative inactives, and several cases re-run in the concentration series for confirmatory purposes.

Chain of human Phosphatase and Tensin Homolog (PTEN), PTEN (gene 5728) (P60484 whole entry, looked up): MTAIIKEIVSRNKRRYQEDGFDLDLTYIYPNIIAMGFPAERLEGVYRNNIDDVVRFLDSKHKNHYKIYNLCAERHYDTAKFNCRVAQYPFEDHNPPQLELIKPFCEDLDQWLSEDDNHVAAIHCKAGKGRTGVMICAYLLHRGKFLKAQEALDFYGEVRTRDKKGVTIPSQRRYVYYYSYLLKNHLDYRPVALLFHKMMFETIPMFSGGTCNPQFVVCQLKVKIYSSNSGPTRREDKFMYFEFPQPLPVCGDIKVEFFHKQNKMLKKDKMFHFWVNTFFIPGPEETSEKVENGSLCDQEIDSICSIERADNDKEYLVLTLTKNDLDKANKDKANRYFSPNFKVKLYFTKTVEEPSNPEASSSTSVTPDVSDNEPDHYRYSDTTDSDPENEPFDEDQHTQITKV

Question: How did the outcome turn out when `c1ccc2ccccc2c1` was run?
Answer: inactive

Question: `CC(=O)OCC=C(C)CCC=C(C)CCC=C(C)C` was tested. Which outcome did it give?
Answer: inactive

Question: How did the AC50 turn out when `CC(C)c1ccccc1N` was run?
Answer: 12.4 µM (active)

Question: How did the outcome turn out when `O=[N+]([O-])c1ccc(CO)cc1` was run?
Answer: inactive

Question: Which outcome does the source give for `C=C1CC[C@H]2O[C@]2(C)CC[C@@H]2[C@@H]1CC2(C)C` here?
Answer: inactive

Question: `C#C[C@]1(O)CC[C@H]2[C@@H]3CCC4=Cc5oncc5C[C@]4(C)[C@H]3CC[C@@]21C` was tested. Which AC50 did it give?
Answer: 25 µM (active)

Question: With `CCC(=O)O` as the compound, how does the outcome read?
Answer: inactive

Question: With `ClC1=C(Cl)[C@]2(Cl)[C@@H]3[C@@H](Cl)[C@H](Cl)C[C@@H]3[C@@]1(Cl)C2(Cl)Cl` as the compound, how does the outcome read?
Answer: inactive

Question: For `Clc1ccc(-c2ccccc2)cc1`, which outcome is on record?
Answer: inactive

Question: `COc1ccccc1C=O` was tested. Which outcome did it give?
Answer: inactive

Question: With `S=C([S-])NCCNC(=S)[S-].[Mn+2]` as the compound, how does the AC50 read?
Answer: 0.933 µM (active)

Question: `CC(C)CCCCCCc1ccc(O)cc1` was tested. Which outcome did it give?
Answer: inactive

Question: How did the outcome turn out when `CCCC(C)C=O` (stereo not given) was run?
Answer: inactive

Question: Which outcome does the source give for `CCCCCCCCCCCC#N` here?
Answer: inactive

Question: For `CO[Si](OC)(c1ccccc1)c1ccccc1`, which outcome is on record?
Answer: inactive

Question: Which AC50 does the source give for `O=C(O)C[C@H](O)C[C@H](O)/C=C/c1c(C2CC2)nc2ccccc2c1-c1ccc(F)cc1` here?
Answer: 0.161 µM (active)

Question: How did the AC50 turn out when `CCCCOCC` was run?
Answer: 37 µM (active)

Question: How did the outcome turn out when `O=C1OC2(c3ccc(O)cc3Oc3cc(O)ccc32)c2ccccc21` was run?
Answer: inactive

Question: For `O=C1OC2(c3cc(Br)c(O)c(Br)c3Oc3c2cc(Br)c(O)c3Br)c2c(Cl)c(Cl)c(Cl)c(Cl)c21`, which AC50 is on record?
Answer: 0.851 µM (active)

Question: Which outcome does the source give for `CCc1cccc(CC)c1N(COC)C(=O)CS(=O)(=O)O` here?
Answer: inactive

Question: How did the outcome turn out when `Cc1ccccc1S(N)(=O)=O` was run?
Answer: inactive

Question: Which outcome does the source give for `C=C(C)CCO` here?
Answer: inactive

Question: For `CCC(C)C(=O)OC` (stereo not given), which outcome is on record?
Answer: inactive

Question: How did the AC50 turn out when `CCN(CC)CC` was run?
Answer: 3.58 µM (active)

Question: Which outcome does the source give for `COc1cccc(OC)c1O` here?
Answer: inactive

Question: With `S=c1[nH][nH]c(=S)s1` as the compound, how does the AC50 read?
Answer: 2.47 µM (active)

Question: Which outcome does the source give for `NC(=O)N(O)[C@@H]1C=C[C@H](Oc2cccc(Oc3ccc(F)cc3)c2)C1` here?
Answer: inactive

Question: With `Cc1cccc2c1ccc1ccccc12` as the compound, how does the AC50 read?
Answer: 13.8 µM (active)

Question: For `OCCC(O)CO` (stereo not given), which AC50 is on record?
Answer: 14.7 µM (active)

Question: `CCCCCCCCc1ccc(Nc2ccc(CCCCCCCC)cc2)cc1` was tested. Which outcome did it give?
Answer: inactive

Question: `CSC(=O)c1cccc2nnsc12` was tested. Which outcome did it give?
Answer: inactive

Question: `NCCO` was tested. Which outcome did it give?
Answer: inactive

Question: For `OCCCCl`, which outcome is on record?
Answer: inactive

Question: `CC(C)c1cccc(C(C)C)c1N1C(=O)c2ccc(O)cc2C1=O` was tested. Which outcome did it give?
Answer: inactive

Question: With `CCCCCCCCCCc1ccccc1` as the compound, how does the outcome read?
Answer: inactive

Question: For `CCCCCCCCC(C)=O`, which outcome is on record?
Answer: inactive

Question: For `COc1ccc(CCN2CCC(Nc3nc4ccccc4n3Cc3ccc(F)cc3)CC2)cc1`, which outcome is on record?
Answer: inactive

Question: How did the AC50 turn out when `CC/C=C\C/C=C\C/C=C\CCCCCCCC(=O)OC` was run?
Answer: 9.64 µM (active)

Question: For `CN(C[C@@H](CC[N+]12CCC(C3CCCCC3)(CC1)CC2)c1ccc(Cl)c(Cl)c1)C(=O)c1cc(C(F)(F)F)cc(C(F)(F)F)c1`, which AC50 is on record?
Answer: 16.2 µM (active)

Question: With `CC/C=C\C#N` as the compound, how does the outcome read?
Answer: inactive
